# Measurements as given in PubChem BioAssay AID504332 (National Center for Advancing Translational Sciences (NCATS), 2011).
# Out of some 350,000 compounds screened, about 31,000 (8.9%) were called active. Roughly 15% stayed inconclusive and do not appear here. Shown is part of a subset that was picked to be rich in actives. A number with no mark means an inactive call. Calls follow the shape of the dose curve; as a rule, active = well fitted inhibition curve with a large enough effect; inconclusive = small, poorly fitted or top-dose-only effect; inactive = no such curve, though single readings can be large or run the other way.
# Biological target: Histone-lysine N-methyltransferase EHMT2 (Homo sapiens) (UniProt Q96KQ7)
# Sequence (Q96KQ7 913-1193 limits assumed): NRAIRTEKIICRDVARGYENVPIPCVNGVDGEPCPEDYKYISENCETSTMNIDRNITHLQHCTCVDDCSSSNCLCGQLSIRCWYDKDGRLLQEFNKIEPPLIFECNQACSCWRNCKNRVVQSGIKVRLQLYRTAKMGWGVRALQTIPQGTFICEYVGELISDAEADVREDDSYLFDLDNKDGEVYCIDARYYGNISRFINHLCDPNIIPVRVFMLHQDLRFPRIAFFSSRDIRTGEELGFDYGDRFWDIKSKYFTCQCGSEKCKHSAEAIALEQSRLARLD
# Test: qHTS Assay for Inhibitors of Histone Lysine Methyltransferase G9a; also: nearly all actives have a fitted effect of over 75% in size
# Conditions: G9a H3K9 monomethylation, AlphaScreen, 2 h; series mostly up to 59 µM; activity, negative = inhibition: at the top concentration
# How it was run: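 Step 1: enzyme (final 20 nM) with compound, 15 min RT. Step 2: substrate peptide 500 nM and SAM 20 uM, 2 h RT. Step 3: anti-H3K9me1 antibody and AlphaScreen beads, 10 min, then plate read.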
# % is scaled to controls: 0 for no effect and ±100 for the full control effect; potency is read from the fitted curve at half-maximal effect.
Structure (SMILES),"activity, negative = inhibition",Potency
Cc1ccc2nnn(Cc3cccc(C(C)(C)C)c3O)c2c1,15.4% [at 2.33 µM],–
C=CCN1CN(S(=O)(=O)c2ccc(OC)cc2)c2nc3ccccc3nc21,–,7.08 µM (active)
CCOC(=O)c1ccccc1NC(=O)COC(=O)C(Cc1c[nH]c2ccccc12)NC(C)=O (stereo unspecified),-26.2% [at 102 µM],–
COCc1cc(C(C)=O)ccc1OC,-11.9% [at 12.7 µM],–
COc1ccccc1/C=C/C(=O)OCC(=O)NC1CCCCCC1,25.2% [at 2.33 µM],–
CCc1cnc2c(c1SCC(=O)N1CCC(C)CC1)c(=O)n(C)c(=O)n2C,9.16%,–
COc1ccccc1C(=O)NC(CCSC)C(=O)N1CCN(C/C=C/c2ccccc2)CC1 (stereo unspecified),–,56.2 µM (active)
Cc1oc(-c2ccccc2F)nc1CS(=O)CC(=O)NCCN1CCCCC1C (stereo unspecified),-25.9% [at 102 µM],–
CN1CCN(S(=O)(=O)c2ccc3[nH]cc(C(=O)O)c(=O)c3c2)CC1,–,56.2 µM (active)
Cc1ccccc1N1CC(C(=O)Nc2ccc3c(c2)OCO3)CC1=O (stereo unspecified),9.33% [at 102 µM],–
COCc1[nH][nH]c(=O)c1C=Nc1ccc(F)cc1F,–,20 µM (active)
Cc1ccc2nc(COc3cccc(NC(=O)Nc4ccc(C)c(Cl)c4)c3)cc(=O)n2c1,6.7%,–
COc1ccc(NC(=O)C(=O)NCc2ccco2)cc1,13%,–
CCN(CC(=O)Nc1c(F)cccc1F)C(=O)c1cnc(C)cn1,9.59% [at 2.33 µM],–
O=C(NCc1ccccc1)C(=O)NCC(c1ccco1)S(=O)(=O)c1ccc(Cl)cc1 (stereo unspecified),-6.14%,–
c1ccc(Cc2ccc(OCCn3ccnc3)cc2)cc1,4.59%,–
CCOc1ccc(OCC)c(NS(=O)(=O)c2ccc3[nH]c(=O)ccc3c2)c1,3%,–
CC1(C)CC(=O)C=C(c2ccc3ncccc3c2)C1,6.31% [at 2.33 µM],–
CCC(C(=O)Nc1cccc(-c2nc3cccnc3s2)c1C)c1ccccc1 (stereo unspecified),8.59%,–
NS(=O)(=O)c1ccc(NC(=S)NNC(=O)c2cccs2)cc1,–,8.91 µM (active)
COc1cccc(-c2nc(S(=O)(=O)c3ccccc3)c(N3CCOCC3)o2)c1,-43% [at 12.7 µM],–
COc1ccc(S(=O)(=O)c2cn(C)c3cc(N4CCCCC4)c(F)cc3c2=O)cc1,0.173%,–
CCN1CCN(C(=O)CSc2ccc(C)cc2)CC1,8.84% [at 102 µM],–
COc1ccc(N2CCN(C(=O)CCc3nc(-c4ccc(C)cc4)no3)CC2)cc1,–,31.6 µM (active)

Structure (SMILES),"activity, negative = inhibition",Potency
Cc1ccc(NC(=O)CN2C(=O)CC(C)Sc3ccccc32)c(C)c1 (stereo unspecified),-3.84%,–
CN1CCN(c2nc3c(c(=O)[nH]c(=O)n3C)n2Cc2cccc3ccccc23)CC1,–,25.1 µM (active)
CCCn1c(C)cc(-c2csc(NC(=O)CCc3nc4ccccc4c(=O)[nH]3)n2)c1C,–,25.1 µM (active)
O=C(CSc1nnc(-c2ccco2)n1-c1ccccc1)NCCc1ccccc1,21.7%,–
COc1ccccc1N=Cc1c(O)c2ccccc2oc1=O,12.8%,–
O=C(CSc1nc2ccccc2[nH]1)N/N=C/C=C\c1ccccc1[N+](=O)[O-],-16.6%,–
COc1ccc(C(=O)CSc2c(C(C)C)cnc3c2c(=O)n(C)c(=O)n3C)cc1,-3.65%,–
CC1CN(C(=O)COC(=O)c2cccc(NS(=O)(=O)c3ccccc3)c2)CC(C)O1 (stereo unspecified),3.95% [at 0.501 µM],–
COc1ccc(NC(=O)CSc2nc(N)c(-c3ccccc3)c(=O)[nH]2)cc1,-21.3%,–
CCOc1cc(/C=C/C(=O)OCC(=O)NCCN2C(=O)CSC2=O)ccc1OCC(C)C,17.6% [at 12.7 µM],–
c1ccc(-c2noc(-c3cccs3)n2)nc1,9.04%,–
CCOC(=O)C1CCCN(C(=O)c2ccc(C)c(S(=O)(=O)N3CCCCC3)c2)C1 (stereo unspecified),38.4% [at 12.7 µM],–
CCn1c(SCC(=O)Nc2nc(C)cs2)nnc1C(C)NC(=O)c1ccccc1 (stereo unspecified),15.6%,–
C=CCn1c(SCc2c(C)noc2C)nc2sc3c(c2c1=O)CCC(C)C3 (stereo unspecified),–,39.8 µM (active)
CCOC(=O)Cn1c(CN(Cc2ccccc2)Cc2ccccc2)nc2c1c(=O)[nH]c(=O)n2C,37.9%,–
CC/C(O)=N\S(=O)(=O)c1ccc(N=NN(C)C)cc1,-8.72%,–
Cc1ccc(N(CC(=O)NCC(C)c2ccccc2)S(=O)(=O)N(C)C)cc1 (stereo unspecified),20%,–
COc1cc(CNCCN(C)C)ccc1OCc1c(F)cccc1Cl,–,inactive
COc1ccc(C2CC(c3ccccc3)=NN2C(=O)COC(=O)COc2ccccc2)cc1 (stereo unspecified),-3.35% [at 102 µM],–
CCc1ccc(NC(=O)c2cc(S(=O)(=O)NC3CCCCCC3)ccc2F)cc1,13.9%,–
CSc1ccc(C2c3c(oc4ccccc4c3=O)C(=O)N2CCCN2CCOCC2)cc1 (stereo unspecified),-2.82%,–
CCN1CCC(N(Cc2ccc(F)cc2)C(=O)Nc2cc(C)ccc2C)CC1,-29.4%,–
COc1ccc(N2CCN(C(=O)c3cccs3)CC2)cc1,–,50.1 µM (active)
COc1ccccc1CNC(=O)c1ccc(-n2c(C)cc3c2CCCC3)cc1,-4.16%,–

Structure (SMILES),"activity, negative = inhibition",Potency
CNC(=S)N1N=C(c2ccccc2)CC1c1ccc(Br)cc1 (stereo unspecified),-5.86% [at 102 µM],–
Cc1nc2ccc(S(=O)(=O)NC(C(=O)NCc3ccccc3Cl)C(C)C)cc2s1 (stereo unspecified),7.62%,–
COc1ccc(-c2cc(-c3nc(-c4cc(OC)c(OC)c(OC)c4)no3)[nH]n2)c(OC)c1,-1.81%,–
CC(C)(C)c1ccc(C(=O)NCC(c2ccco2)S(=O)(=O)c2ccc(F)cc2)cc1 (stereo unspecified),-26.1%,–
COc1ccc(OCC(=O)OCCN(C)C)cc1,-13.2%,–
C=CCOC(=O)C1=C(C)OC(N)=C(C#N)C1c1ccc(F)cc1 (stereo unspecified),14.3% [at 2.33 µM],–
O=C(Nc1ccccn1)C1CCN(S(=O)(=O)c2ccccc2)CC1,-10.1% [at 12.7 µM],–
Cc1ccc(S(=O)(=O)N2CCC(C(=O)OCC(=O)N(C)c3ccccc3)CC2)cc1C,-20.5% [at 102 µM],–
COc1ccccc1-c1nn(Cc2ccccc2)cc1C(=O)N1CCN(c2ncccn2)CC1,21.8% [at 12.7 µM],–
Cc1ccc(NC(=O)COC(=O)CN2CCCCCC2=O)c(C)c1,-2.73%,–
COC(=O)[C@H](C)[C@H]1C[C@]1(C)[C@H](NC(=O)OCc1ccccc1)c1ccccc1,29.2% [at 102 µM],–
Cn1c(Cc2csc(N)n2)nnc1SC/C=C/c1ccccc1,12.8% [at 12.7 µM],–
Cc1ccc(CNC(=O)CCc2c(C)nc3nc(CNC(=O)OC(C)(C)C)nn3c2C)cc1,-2.86%,–
CCCOC(=O)Nc1sc2c(c1C(=O)OCC)CCC2,18% [at 102 µM],–
CCn1cc(NC(=O)Nc2ccc(OC)c(OC)c2)c(C(N)=O)n1,–,25.1 µM (active)
Cc1ccc2nc(COc3ccc(NC(=O)COc4ccccc4F)cc3)cc(=O)n2c1,-2.61%,–
S=C(c1ccc(-c2ccccc2)o1)N1CCCCC1,-134%,–
CCn1c(SCC(=O)NNC(=O)c2ccc(OC)cc2)nnc1C(C)C,8.24%,–
COc1ccc(Cn2c(=S)[nH]c3cc(C(=O)NCCCN4CCOCC4)ccc3c2=O)cc1,–,10 µM (active)
COc1ccc(C(=O)Nc2ccccc2C(=O)N/N=C/c2ccccc2OC)cc1,14.1% [at 0.501 µM],–
Cc1ccc(C)c2[nH]c(=O)c(CN(Cc3cccnc3)C(=S)NCc3ccco3)cc12,–,50.1 µM (active)
Cc1ccccc1OCc1nc2c3cnn(-c4ccccc4F)c3ncn2n1,13.2%,–
O=C(CNC(=O)c1ccccc1F)c1ccc(Br)cc1,-6.35% [at 102 µM],–
COc1ccc(C)cc1N(CC(=O)N1CCC(C)CC1)S(=O)(=O)c1ccc(C)cc1,-37.9%,–

Structure (SMILES),"activity, negative = inhibition",Potency
CC(NC(=O)C1CCCN(S(=O)(=O)c2ccc(-n3cnnn3)cc2)C1)c1ccc(F)cc1 (stereo unspecified),11.5% [at 102 µM],–
CCOC(=O)c1c(SCC(=O)Nc2cccc(C)c2C)nc(=O)[nH]c1C,4.2%,–
Cc1cccc(N=C2NC(=O)/C(=C/c3cn(C)c4ccccc34)S2)c1,–,79.4 µM (active)
Cc1cccc(CSc2nc3c(c(=O)n2C)SCC3)c1,–,50.1 µM (active)
CC(C)(C)OC(=O)N1CCC(c2c(C(=O)NCCc3ccsc3)cnn2-c2ccc(F)cc2F)CC1,-1.68%,–
O=C(CCc1ccccc1)NCc1ccc2c(c1)CCN2C(=O)c1ccccc1,2.34%,–
O=S(=O)([N-]c1nc2ccccc2nc1-[n+]1ccc(Cc2ccccc2)cc1)c1ccc(Br)s1,–,11.2 µM (active)
CCN1C(=O)[C@@H]2[C@@H](c3ccc(-c4ccc(OC)cc4)c(OC)c3)N3CCC[C@@]3(C(=O)OC)[C@@H]2C1=O,-8.12% [at 2.33 µM],–
Cc1nnc(Sc2nc3c(c(=O)[nH]c(=O)n3C)n2Cc2ccccc2)s1,17.7% [at 12.7 µM],–
O=C(NC1CC(=O)N(c2ccc(F)cc2)C1)c1ccc(S(=O)(=O)N2CCCC2)cc1 (stereo unspecified),-39.5%,–
O=C(Nc1ccccc1F)c1ccc(S(=O)(=O)N2CCCCCC2)cc1,62.1% [at 12.7 µM],–
COc1ccc(CNC(=O)CSCc2nc(-c3ccccc3F)oc2C)cc1,-1.95%,–
COc1ccc(C2Sc3ccccc3NC3=C2C(=O)c2ccccc23)c(OC)c1OC (stereo unspecified),–,11.2 µM (active)
COc1ccccc1N1CCN(S(=O)(=O)CCNC(=O)COc2ccc(F)cc2)CC1,5.42%,–
CC1(C)Cc2c(sc3nc(SCC(=O)NCc4ccccc4)n(-c4ccccc4)c(=O)c23)CS1,13.5% [at 102 µM],–
COCCN1C(=O)C(=O)/C(=C(/O)c2ccc(S(=O)(=O)N3CCCCC3)cc2)C1c1ccc(OC)c(OC)c1 (stereo unspecified),81.3% [at 102 µM],–
O=C(NNC(=S)NC(=O)c1cn(-c2ccccc2)nc1-c1ccccc1)c1ccncc1,–,25.1 µM (active)
CCOC(=O)c1ccc2c(c1)N(Cc1cccc(OC)c1)C(=O)c1ccccc1S2(=O)=O,8.77%,–
Cc1nc(SCCOc2ccc(Cl)cc2)[nH]c(=O)c1Cc1ccccc1,6.7%,–
O=C(Cc1ccc(-c2ccccc2)cc1)NC(c1ccccc1)c1ccccc1,–,7.08 µM (active)
CCn1c(COc2cccc(OC)c2)nnc1SCC(=O)N1CCOCC1,8.24% [at 102 µM],–
O=C(NCCCN1CCCC1=O)c1cccc(S(=O)(=O)NCc2ccccc2)c1,-27% [at 102 µM],–
CCOC(=O)c1c(NC(=O)c2ccc(S(=O)(=O)N(CC)CC)cc2)sc2c1CCCCC2,8.61%,–
Cc1nc(-c2ccccc2)sc1-c1nnc(C2CC2)o1,103% [at 102 µM],–
